According to PubChem BioAssay (NCI):
Compounds without any hit were thinned out: in the full panel of roughly 79,000, 15% have a hit. No stated cut-off is given here; in the data, active means growth inhibition above about 70%; inactive means the rest. Where a SMILES comes first, the peptide text is derived from it. [ ]: non-standard residue; d: D form. The star is where a group is joined. ξ: configuration not given here. Boc = CC(C)(C)OC(=O)*; OBn = c1ccc(CO*)cc1; ξA = CC(N)C(=O)O

How the values were obtained:
[1] = NCI Yeast Anticancer Drug Screen. Data for the rad50 strain (AID 155);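 further: 0% = growth of vehicle-only cultures of the same strain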; conditions: S. cerevisiae rad50 strain growth inhibition; at 50.0 µM; active compounds read high
How it was run: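 Genetically altered yeast (DNA repair pathway); compound treatment; growth inhibition vs vehicle ctrl.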

[2] = NCI Yeast Anticancer Drug Screen. Data for the mec2-1 strain (AID 157); conditions: S. cerevisiae mec2-1 strain, at 50.0 µM, active compounds read high
How it was run: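 Compounds were applied to mec2-1 yeast cells. Their growth was then compared with that of vehicle-treated cultures to give growth inhibition.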

[3] = NCI Yeast Anticancer Drug Screen. Data for the sgs1 mgt1 strain (AID 161);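 further: 0% = growth of cultures given vehicle only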; conditions: S. cerevisiae sgs1 mgt1 strain, at 50.0 µM, active compounds read high
How it was run: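 Yeast cells carrying a defined DNA-repair defect were exposed to test compounds. Growth inhibition was measured relative to vehicle-treated controls.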

[4] = NCI Yeast Anticancer Drug Screen. Data for the cln2 rad14 strain (AID 165);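 further: 0% = growth equal to vehicle treated cultures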; conditions: S. cerevisiae cln2 rad14 strain, at 50.0 µM, active compounds read high
How it was run: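 Strain: cln2 rad14 yeast, altered in cell cycle control and DNA damage repair. Read-out: growth inhibition vs vehicle.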

[5] = NCI Yeast Anticancer Drug Screen. Data for the bub3 strain (AID 167); conditions: S. cerevisiae bub3 mutant strain, at 50.0 µM, active compounds read high
How it was run: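 Yeast carrying a defined mutation is treated with each compound, and growth is compared with that of vehicle-exposed cells to give inhibition.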

[6] = NCI Yeast Anticancer Drug Screen. Data for the mlh1 rad18 strain (AID 175); conditions: S. cerevisiae mlh1 rad18 strain growth inhibition; at 50.0 µM; active compounds read high
How it was run: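 A repair-deficient yeast strain is exposed to test compound, and growth is scored relative to vehicle-treated controls.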

Measured: growth inhibition

O=c1c(SCc2ccc(Cl)c(Cl)c2)c(SCc2ccc(Cl)c(Cl)c2)cnn1-c1ccccc1
inactive: [1] -8.5% | [2] -11.5% | [3] -6.05% | [4] -1.6% | [5] -13.4% | [6] 15.3%

O=C1CC2(C(=O)N1CN(Cc1ccccc1)Cc1ccccc1)c1ccccc1-c1ccccc12
inactive: [1] 34.5% | [2] 2.1% | [3] -5.55% | [4] 14.1% | [5] -1.1% | [6] 22.4%

COc1cc2nncc(Sc3cnnc4ccccc34)c2cc1OC
inactive: [1] 19.1% | [2] 29.6% | [3] 18.6% | [4] 13.3% | [5] 36% | [6] 35.6%

COc1ccc(C2=CSc3ccccc3N2)cc1
inactive: [1] 11.2% | [2] 15.8% | [3] 42.3% | [4] 6.1% | [5] 36.3% | [6] 11.4%

CC(NC(=O)CNC(=O)CNC(=O)CNC(=O)CN)C(=O)O (stereo unspecified) (H-GGGG[ξA]-OH)
inactive: [1] -26.9% | [2] -30.9% | [3] -8.55% | [4] -10.6% | [5] -14.5% | [6] -31.6%

CCOC(=O)C1C(=O)N(O)c2cnccc21 (stereo unspecified)
inactive: [1] -1.9% | [2] -16.6% | [3] -12.5% | [4] -12.2% | [5] 15% | [6] 8.35%

CN1CCC(c2ccccc2)(c2ccccc2)OC1c1ccccc1 (stereo unspecified)
inactive: [1] 1.65% | [2] -12.2% | [3] -7.85% | [4] 1.35% | [5] 8.85% | [6] -18.2%

C=CCNC(=S)Nc1ccccc1
inactive: [1] -1.8% | [2] -9.95% | [3] 4.25% | [4] -5.1% | [5] -18.9% | [6] -11.9%

[O-]c1c[n+](CCCC[n+]2cc([O-])on2)no1
inactive: [1] -5.4% | [2] -32.8% | [3] -13.3% | [4] 3.55% | [5] -60.7% | [6] -1.95%

CC(C)CC(NC(=O)OC(C)(C)C)C(=O)NC(CCC(=O)OCc1ccccc1)C(N)=O (stereo not drawn) (Boc-Leu-Glu(OBn)-NH2; configuration not given here)
inactive: [1] 19.1% | [2] -8.9% | [3] 8.65% | [4] 19.9% | [5] 24.4% | [6] 4.65%

Nc1on(C(=O)c2ccccc2)c(=O)c1Cc1ccccc1
inactive: [1] -19.2% | [2] 3.6% | [3] 15.9% | [4] -36% | [5] 2.25% | [6] -2.1%

COC(=O)c1sc(=O)n(-c2ccccc2)c1SCc1ccccc1
inactive: [1] 25.4% | [2] -5.15% | [3] 60% | [4] 12.9% | [5] 30.8% | [6] 18.8%

CCCSC(=O)Nc1ccc(Cc2ccc(NC(=O)SCCC)cc2)cc1
inactive: [1] 2.05% | [2] -17.3% | [3] 16.6% | [4] 21.8% | [5] 16.4% | [6] 14.5%

C=CC(=O)OCCCS(=O)(=O)[O-].C=CC(=O)OCCCS(=O)(=O)[O-].NC1CCCCC1N.[Pt+4]
inactive: [1] 3.05% | [2] -7.75% | [3] -4.25% | [4] 37.5% | [5] 14.1% | [6] 9.75%

CCOC(=O)CC1(CC(=O)OCC)OCCO1
inactive: [1] -6.2% | [2] 7.1% | [3] -2.05% | [4] -4.15% | [5] -28.8% | [6] -26.2%

Cc1ccc(CNC(=O)Nc2cccc(Cl)c2)cc1C
inactive: [1] 6.05% | [2] 15.5% | [3] 7.05% | [4] 1.3% | [5] 16.8% | [6] 5.35%

Cc1cc(C)c(C)c(CC(C)(COS(C)(=O)=O)COS(C)(=O)=O)c1C
inactive: [1] 8.6% | [2] 11% | [3] 27.1% | [4] 39.2% | [5] 5.85% | [6] 28.1%

CCOC(=O)C(CNCc1ccccc1)(c1ccccc1)c1ccccc1
inactive: [1] -6.5% | [2] -4.85% | [3] -23.9% | [4] -31.3% | [5] 9.95% | [6] 2.45%

CCOC1CCC(C(C)=O)C(C#N)(C#N)C1(C#N)C#N (stereo unspecified)
inactive: [1] 38.1% | [2] -9.55% | [3] -21.6% | [4] -7.35% | [5] -37.9% | [6] -42.5%

CCCCCCCCCCCCCCCCCCCl
inactive: [1] 4.9% | [2] 6.6% | [3] 0.05% | [4] -31.1% | [5] 5.7% | [6] 28.4%

Cc1cc(C)nc(NC(=O)COc2ccc(Cl)cc2)c1
inactive: [1] -15.7% | [2] 5.95% | [3] -20.8% | [4] -39.7% | [5] -37.5% | [6] -14.8%

COc1ccc(C2=NOC(c3ccc(OC)cc3)C2)cc1 (stereo unspecified)
inactive: [1] -6.85% | [2] -18.3% | [3] -7.25% | [4] -13.8% | [5] 6.05% | [6] 9.55%

Oc1ccccc1C=Nc1ccc2c(ccc3c4ccccc4ccc23)c1
inactive: [1] 51.8% | [2] 39.8% | [3] 28% | [4] -6.65% | [5] 48.1% | [6] 39.8%

CC(=O)CC1CCC(CC(C)=O)CC1 (stereo unspecified)
inactive: [1] 13.1% | [2] 7.2% | [3] -13.3% | [4] -66.3% | [5] -4.1% | [6] -23.5%

COc1cccc(-c2cc(=O)c3cc(Cl)cnc3[nH]2)c1
inactive: [1] 5.35% | [2] 2.7% | [3] 4.2% | [4] 31.1% | [5] 11.8% | [6] 5.1%

COC1OC(COCc2ccccc2)C(OCc2ccccc2)C(OC)C1O (stereo unspecified)
inactive: [1] -37.6% | [2] -3% | [3] 5.6% | [4] -40.9% | [5] -2.3% | [6] -17.6%

Cc1ccc(NC(=O)OCC(F)(F)C(F)(F)C(F)(F)F)c(NC(=O)OCC(F)(F)C(F)(F)C(F)(F)F)c1
inactive: [1] -9.15% | [2] -12.1% | [3] -8.6% | [4] -33.6% | [5] -4.05% | [6] 12.8%

C=C1C(OC(C)=O)CC(OC(C)=O)C2(C)C(OC(C)=O)C(OC(C)=O)C3=C(C)C(OC(=O)/C=C/c4ccccc4)CC(C(OC(C)=O)C12)C3(C)C (stereo unspecified)
inactive: [1] 4.8% | [2] -12.1% | [3] 5.6% | [4] -4.75% | [5] 20.6% | [6] 15.6%

Cc1cc(C)c(NC(=O)Nc2ccc(C(Cl)(Cl)Cl)cc2)c(C)c1
inactive: [1] 4.9% | [2] 11.5% | [3] 8.8% | [4] 7% | [5] 2.9% | [6] 2.8%

Brc1ccc(Br)s1
inactive: [1] -11.2% | [2] -0.1% | [3] -20.4% | [4] -38.3% | [5] 7.5% | [6] 0.4%

COc1ccc(C(=O)C(C)CN2CCOCC2)cc1 (stereo unspecified)
inactive: [1] 68.1% | [2] 22.6% | [3] 40.5% | [4] 32.6% | [5] 52.8% | [6] 53.5%

CS(=O)(=O)CC1=NC(=N)N=C1CS(C)(=O)=O
inactive: [1] 6.05% | [2] -14.9% | [3] -8.95% | [4] -4.85% | [5] -29.8% | [6] 2.1%

OCC1OC(n2cc3ccccc3n2)C(O)C1O (stereo unspecified)
inactive: [1] 3.55% | [2] 4.85% | [3] -5.55% | [4] -3.8% | [5] 5.65% | [6] -8.45%

CCSCC1OC(n2cnc3c(=S)nc(N)[nH]c32)C(O)C1O (stereo unspecified)
inactive: [1] 15.2% | [2] 10.1% | [3] -0.75% | [4] 16.4% | [5] 11.8% | [6] 21.1%

CCCC(=O)c1ccc(=O)n(C)c1
inactive: [1] 18.2% | [2] 9.8% | [3] -4.4% | [4] -2.1% | [5] 14.4% | [6] 17.9%

Cc1cc2c(cc1C)-c1nn(-c3ccccc3)c(-c3ccc(Cl)cc3)c1CCO2
inactive: [1] 27.2% | [2] 1.35% | [3] -1.75% | [4] 17.9% | [5] -6.2% | [6] 3.65%
